# NADH coupling = inhibitors of PK/LDH coupling enzymes, profiling panel, artefact control, biochemical, MLSMR library; coupled PK/LDH NADH assays, four targets; IC50, µM (doses to about 10 µM), without a hit: at the highest dose inhibition; 65,000 compounds, 0.02% hits; AID 774, 2007;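 active = single-dose screening hits from any of four coupled enzyme assays that gave an IC50 when retested across doses; inconclusive = no clear call, values can overlap the other calls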;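 also: the DPM-DC format reads NADH fluorescence rather than 340 nm absorbance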
# A340 absorber = compound light absorbance at 340 nm, profiling panel, artefact control, biochemical, MLSMR library, data from PS, PMK, MK assays | compound absorbance at 340 nm, fold over control | fold change at 10 µM | 65,000 tested, under 10 active | AID 708, 2007;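 active = at 10 µM dose, initial 340 nm absorbance at least 2 fold that of control wells; inactive = change under 2 fold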;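 also: initial absorbance extrapolated from kinetic A340 decline of NADH oxidation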
# M1 agonist = M1 muscarinic receptor agonists, primary screen, CHO-M1 cells, Fluo-4 calcium, agonist mode. Fluo-4 calcium fluorescence; active compounds read high. B-score at 10 µM. 64,000 compounds, 3% hits. AID 626, 2007;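 active = fluorescence rise, raw or as B-score row- and column-corrected plate score, outside the 99.7% band of its plate's samples, either direction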
# Htt clearance = clearance of mutant huntingtin inclusions, primary screen, imaging, HeLa Exon1htt(103Q)mCFP, confocal imaging; inhibition, % at 1.5 µM; 47,000 compounds, 0.42% hits; aggregate imaging; zero = plate's median compound well;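 active = inhibition of aggregate fluorescence above about 70%, also judged a hit by eye on the cell image, limit read from the data, passing the limit was not always enough; inconclusive = no rule stated for this call; inactive = not judged a hit on image review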;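 also: cells exposed to compound for three days before fixation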
# M1 antag = antagonists of rat M1 muscarinic receptor; Muscarinic acetylcholine receptor M1 (Rattus norvegicus), P08482; AID 628, 2007; 64,000 compounds, 3.4% hits; CHO-M1 cells, Fluo-4 calcium, ACh EC80 antagonist mode; active compounds read low; B-score at 10 µM;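 active = calcium fluorescence response, raw or row-and-column corrected B-score, differing from the plate sample mean either way at a set confidence level, mostly lower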
# Target sequence (P08482 whole entry, looked up): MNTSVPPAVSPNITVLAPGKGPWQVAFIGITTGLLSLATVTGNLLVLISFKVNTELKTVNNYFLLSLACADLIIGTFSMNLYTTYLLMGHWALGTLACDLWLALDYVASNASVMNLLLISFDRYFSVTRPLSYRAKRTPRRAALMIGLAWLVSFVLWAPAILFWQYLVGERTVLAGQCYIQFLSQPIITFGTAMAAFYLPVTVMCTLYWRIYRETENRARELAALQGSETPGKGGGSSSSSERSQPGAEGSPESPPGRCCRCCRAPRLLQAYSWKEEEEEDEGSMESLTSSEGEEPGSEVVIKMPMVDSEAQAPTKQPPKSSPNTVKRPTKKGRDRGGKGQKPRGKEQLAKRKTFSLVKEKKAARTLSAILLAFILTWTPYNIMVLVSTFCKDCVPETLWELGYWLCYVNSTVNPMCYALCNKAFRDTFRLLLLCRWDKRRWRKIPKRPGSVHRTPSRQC
# Autofluor 339 = intrinsic fluorescence of library compounds, ex339/em460 – biochemical, MLSMR library, data from DPM-DC assay, artefact control, profiling panel | compound autofluorescence, ex339/em460 nm, NADH buffer; active compounds read high; 1 = no-compound wells, NADH background | fluorescence fold increase at 10 µM | 65,000 compounds, 5.5% hits | AID 709, 2007;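 active = at 10 µM, mean starting fluorescence two-fold or more over control wells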;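 also: signal is the first read of a kinetic run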
# M1 agonist conf = rat M1 muscarinic receptor agonists, confirmation, CHO-M1 cells, Fluo-4 calcium, duplicate retest. 1,700 compounds, 19% hits. shares compounds with M1 agonist. Fluo-4 calcium fluorescence, agonist mode; actives lie on both sides. AID 1488, 2009. fluorescence change (max-min) at 10 µM;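 active = fluorescence change differs from the solvent-only DMSO control mean at a set confidence level in both duplicate runs; inconclusive = differs from solvent-only control mean in just one of two runs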;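 also: an EC20 dose of acetylcholine follows compound addition during the same imaging run; raw fluorescence intensity difference in instrument units with no normalization to controls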
# M4 agonist ctr = agonist activity at rat M4 receptor, confirmation, counter-screen for M1 allosteric modulator project, cell-based, agonist mode | shares compounds with M1 agonist | CHO M4/Gqi5 cells, Fluo-4 calcium fluorescence; actives lie on both sides | fluorescence change (max-min) at 10 µM | 1,700 compounds, 9% hits;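 active = fluorescence change differing from the plate's solvent-only control wells at 99.7% confidence in both duplicates, whether higher or lower; inconclusive = differs from solvent controls in only one of two duplicates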
# Starred values were filed as active, the others as inactive; ? = inconclusive; nt = no result shown. Rows were chosen to be rich in hits. Some 9.3% of all compounds tested hit in one or more screens of this group.
SMILES,NADH coupling,A340 absorber,M1 agonist,Htt clearance,M1 antag,Autofluor 339,M1 agonist conf,M4 agonist ctr
O=C(NCc1ccccc1F)C1CCCN(C(=O)NC2CCCCC2)C1 (configuration not stated),3%,1,-0.63,10,0.63,1.1,nt,nt
CCN(CC)C(=O)CSc1nnc(-c2cccnc2)n1CCc1ccccc1,4%,1,8.3*,nt,-0.049,1.1,-24,-51
N#CCCS(=O)(=O)c1nnnn1-c1ccccc1,6%,1,0.31,nt,0.51,1,nt,nt
O=C(CSc1nc(-c2ccco2)cc(C(F)(F)F)n1)NCCCn1ccnc1,4%,1.1,10*,17,-0.93,1.2,3.4,-2
CCCCCn1c(=N)n(CC(O)COc2ccccc2OC)c2ccccc21 (configuration not stated),5%,1,3.1*,-33,0.25,1,2.9,11
CCCn1nc(C(=O)Nc2cccc(C(=O)OC)c2)c2ccccc2c1=O,6%,1,5.7*,nt,-0.22,1.1,-10,-45
c1cn(-c2ncnc3sc4c(c23)CCCC4)cn1,2%,1.1,-0.31,45,0.55,1.4,nt,nt
NC1=CC(=O)c2cccc3cccc1c23,8%,1,53*,nt,-0.76,0.96,371*,440*
CCS(=O)(=O)N1Cc2ccccc2CC1C(=O)OCC(=O)Nc1ccc(C)cc1 (configuration not stated),4%,1,-0.29,nt,0.13,1.1,nt,nt
CCOC(=O)c1cc(-c2ccc(/C=N\n3cnnc3)o2)ccc1Cl,10%,1.3,4.9*,-155,-0.34,1.3,-27*,-42
CC(=O)NC1(C2CCCCC2=O)CCCCC1 (configuration not stated),4%,1.1,3.6*,30,1.2,1,-4,-46
Cc1ccc(-c2cc(C(F)F)n3ncc(C(=O)N4CCN5CCCC5C4)c3n2)cc1 (configuration not stated),5%,1.1,0.27,nt,-0.69,1.8,nt,nt
Cc1ccccc1C(=O)/C=C1\NC(=O)CS1,11%,1.3,0.78,1,-0.23,1,nt,nt
CCCC(C(=O)NC1CCCC1)N(Cc1ccc2c(c1)OCO2)C(=O)c1snc(C(N)=O)c1N (configuration not stated),nt,nt,nt,31,nt,nt,nt,nt
CC(OC(=O)CCCN1C(=O)c2ccccc2C1=O)C(=O)Nc1ncc(Cl)cc1Cl (configuration not stated),4%,1.1,-0.3,nt,-0.068,1.2,nt,nt
O=C(CSc1nnc(C2COc3ccccc3O2)o1)N1CCCc2ccccc21 (configuration not stated),11%,0.98,2.5*,nt,-1.2,1,?,-26
O=C(Cc1ccccc1)NCC(=O)N1CCCCCC1,nt,nt,nt,16,nt,nt,nt,nt
COc1ccc(-n2c(NC(=O)c3ccco3)c(C#N)c3nc4ccccc4nc32)cc1,20%,1.1,27*,nt,-0.016,3*,23,31
Cc1ccc(-c2cc(C(=O)N3CCN(c4ncccn4)CC3)c3ccccc3n2)cc1,6%,1.1,8.8*,17,-1.8,1.3,-16,-111*
Cc1ccc(-c2noc(CCC(=O)NCCCN3CCN(c4cccc(Cl)c4)CC3)n2)cc1,6%,0.98,4.4*,-96,-3.7*,1.1,?,-46
Cc1cccc(NC(=O)c2oc3ccc(S(=O)(=O)N4CCOCC4)cc3c2C)c1C,6%,1,9.5*,27,-1.3,1.2,?,-32
O=C(O)c1[nH]nc2c1COc1ccccc1-2,2%,0.99,0.42,32,-0.017,1.1,nt,nt
CC(=O)c1cccc(N(CC(=O)O)S(C)(=O)=O)c1,8%,1,0.41,2,1.1,1.1,nt,nt
O=S(=O)(c1ccc(Oc2ccc(Br)cc2)cc1)N1CCOCC1,4%,1.1,-0.1,nt,0.9,1.1,nt,nt
COC(=O)c1sc(S(=O)(=O)N2CCC(C)CC2)c(C(=O)OC)c1C,5%,1,0.013,-10,0.024,1.1,nt,nt

# Screens deposited in PubChem by several laboratories.
